In PubChem BioAssay (NCATS):
Records with an inconclusive call do not appear. Entries that show only a call come without a potency. Calls of active or inactive are those of the source. The call rests on the fitted dose curve; in most records, active means well fitted curve in the direction sought with a large enough effect; inconclusive means small, poorly fitted or top-dose-only effect, or another doubt; inactive means no such curve, though single readings can be large; an effect the other way counts as inactive or inconclusive.

Assays:
[1] = Quantitative High-Throughput drug screen in 47 multiple myeloma cell lines against the NCATS MIPE library collection: FR4_PLB cell viability assay (AID 1918924; further: nearly all actives have a fitted effect of over 35% in size)
Summary of the method: (§1)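 Myeloma cells (500 per well) were exposed to MIPE 4.0 compounds by pin transfer and incubated 48 hours at 37C, 5% CO2. Viability was read as ATP by CellTiter-Glo luminescence, normalised to DMSO (100%) and media-only (0%) wells.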

[2] = Quantitative High-Throughput drug screen in 47 multiple myeloma cell lines against the NCATS MIPE library collection: Delta47_JCRB cell viability assay (AID 1918925; further: nearly all actives have a fitted effect of over 45% in size)
Summary of the method: (§2)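 We plated 500 myeloma cells per well, pinned in MIPE 4.0 compounds, and incubated for 48 hours at 37C. ATP was then quantified with CellTiter-Glo, with DMSO and media-only wells defining 100% and 0%.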

[3] = Quantitative High-Throughput drug screen in 47 multiple myeloma cell lines against the NCATS MIPE library collection: AMO1_DSMZ cell viability assay (AID 1918927; further: nearly all actives have a fitted effect of over 30% in size)
Summary of the method: as §2

[4] = Quantitative High-Throughput drug screen in 47 multiple myeloma cell lines against the NCATS MIPE library collection: ARP1_JJKsccF8 cell viability assay (AID 1918928; further: nearly all actives have a fitted effect of over 40% in size)
Summary of the method: (§3)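 Each line was plated at 500 cells/well and treated 48 h with library drugs. Viability came from CellTiter-Glo luminescence relative to DMSO and cell-free medium controls.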

[5] = Quantitative High-Throughput drug screen in 47 multiple myeloma cell lines against the NCATS MIPE library collection: ARD_JJKsccE7 cell viability assay (AID 1918929)
Summary of the method: as §2

[6] = Quantitative High-Throughput drug screen in 47 multiple myeloma cell lines against the NCATS MIPE library collection: Karpas620_DSMZ cell viability assay (AID 1918959); further: nearly all actives have a fitted effect of over 30% in size
Summary of the method: as §1

[7] = Quantitative High-Throughput drug screen in 47 multiple myeloma cell lines against the NCATS MIPE library collection: KMM1_JCRB cell viability assay (AID 1918960); further: nearly all actives have a fitted effect of over 30% in size
Summary of the method: as §3

[8] = Quantitative High-Throughput drug screen in 47 multiple myeloma cell lines against the NCATS MIPE library collection: EJM_DSMZ cell viability assay (AID 1918926; further: nearly all actives have a fitted effect of over 30% in size)
Summary of the method: as §2

[9] = Quantitative High-Throughput drug screen in 47 multiple myeloma cell lines against the NCATS MIPE library collection: Karpas417_ECACC cell viability assay (AID 1918961); details: Karpas417 myeloma viability, CellTiter-Glo ATP luminescence, 48 h; viability (% of DMSO): at 45.8 µM (top of the series)
Summary of the method: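 CellTiter-Glo ATP luminescence gave viability after 48 h compound treatment at 37C of 500 multiple myeloma cells per well. Normalisation used DMSO-only wells as 100% and media-only wells as 0% viability; primary qHTS of approved and investigational drugs.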

[10] = Primary redox qHTS assay for identification of artifact compounds. (AID 1845223)
Summary of the method: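 Redox-cycling detection via DTT (250 uM final) oxidation coupled to Amplex Red (25 uM)/HRP (250 mU/mL) in HBSS. 15 min preincubation plus 30 min after DTT, room temperature. Ex/Em 525/598 nm; 4-parameter Hill fit against DMSO and 10 uM DA3003.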
Potency means the concentration at half of the fitted maximal effect.

Compound	Potency [1]	Potency [2]	Potency [3]	Potency [4]	Potency [5]	Potency [6]	Potency [7]	Potency [8]	Potency [9]	Potency [10]
CO[C@@]12[C@H](COC(N)=O)C3=C(C(=O)C(C)=C(N)C3=O)N1C[C@@H]1N[C@@H]12	26.4 µM (active)	23.5 µM (active)	inactive	26.4 µM (active)	inactive	inactive	inactive	–	–	–
COC(c1ccccc1)(c1ccccc1)[C@H](Oc1nc(C)cc(C)n1)C(=O)O	inactive	inactive	inactive	inactive	inactive	inactive	inactive	inactive	inactive	–
CNC(=O)c1cc(Oc2ccc(NC(=O)Nc3ccc(Cl)c(C(F)(F)F)c3)cc2)ccn1	20.9 µM (active)	16.6 µM (active)	5.26 µM (active)	–	2.64 µM (active)	3.32 µM (active)	2.96 µM (active)	18.7 µM (active)	–	inactive
NC(=O)c1cccc(N)c1	inactive	inactive	inactive	–	–	inactive	inactive	inactive	–	–
Oc1c(Cl)cc(Cl)c2cccnc12	18.7 µM (active)	23.5 µM (active)	10.5 µM (active)	26.4 µM (active)	18.7 µM (active)	3.72 µM (active)	–	–	–	–
CC[C@H](C)C(=O)O[C@H]1C[C@@H](C)C=C2C=C[C@H](C)[C@H](CC[C@@H]3C[C@@H](O)CC(=O)O3)[C@H]21	11.8 µM (active)	–	inactive	23.5 µM (active)	inactive	inactive	inactive	–	–	inactive
Cc1cccc(Nc2ccncc2S(=O)(=O)NC(=O)NC(C)C)c1	inactive	inactive	inactive	–	–	inactive	inactive	inactive	–	–
COC(=O)Nc1nc2ccc(Sc3ccccc3)cc2[nH]1	0.935 µM (active)	1.05 µM (active)	–	–	1.32 µM (active)	–	1.18 µM (active)	16.6 µM (active)	–	–
CN(C)CCc1c[nH]c2ccc(C[C@H]3COC(=O)N3)cc12	inactive	–	inactive	inactive	inactive	inactive	–	inactive	3.72 µM (active)	inactive
COc1cc([C@@H]2c3cc4c(cc3[C@H](O)[C@H]3COC(=O)[C@H]23)OCO4)cc(OC)c1OC	inactive	inactive	inactive	inactive	inactive	inactive	0.001 µM (active)	inactive	inactive	–
Cc1onc(-c2ccccc2Cl)c1C(=O)N[C@@H]1C(=O)N2[C@@H]1SC(C)(C)[C@@H]2C(=O)O	inactive	inactive	inactive	–	inactive	inactive	inactive	inactive	inactive	inactive
CCc1c2c(nc3ccc(OC(=O)N4CCC(N5CCCCC5)CC4)cc13)-c1cc3c(c(=O)n1C2)COC(=O)[C@]3(O)CC	0.935 µM (active)	1.32 µM (active)	1.32 µM (active)	–	0.0105 µM (active)	–	0.935 µM (active)	4.69 µM (active)	–	–
C#CCN[C@@H]1CCc2ccccc21	inactive	inactive	inactive	inactive	inactive	inactive	inactive	–	inactive	–
CN1CCN(c2c(F)cc3c(=O)c(C(=O)O)cn(CCF)c3c2F)CC1	inactive	inactive	inactive	–	–	inactive	inactive	inactive	–	–
Cc1ccnc2c1NC(=O)c1cccnc1N2C1CC1	inactive	20.9 µM (active)	–	inactive	–	inactive	–	inactive	–	–
O=P(O)(O)C(O)(Cc1cccnc1)P(=O)(O)O	inactive	inactive	–	–	–	inactive	inactive	–	–	inactive
Cc1nnc(C(=O)NC(C)(C)c2nc(C(=O)NCc3ccc(F)cc3)c(O)c(=O)n2C)o1	inactive	inactive	0.0042 µM (active)	inactive	–	inactive	inactive	–	–	inactive
O=C(NCC1CN(c2ccc(N3CCOCC3=O)cc2)C(=O)O1)c1ccc(Cl)s1 (stereo unspecified)	–	–	–	–	–	–	–	–	–	inactive
CC1(C)[C@H](C(=O)O)N2C(=O)C[C@H]2S1(=O)=O	inactive	inactive	–	–	–	inactive	inactive	inactive	–	inactive
CNS(=O)(=O)CCc1ccc2[nH]cc(C3CCN(C)CC3)c2c1	16.6 µM (active)	1.18 µM (active)	–	–	10.5 µM (active)	inactive	18.7 µM (active)	–	16.6 µM (active)	inactive
O=S(=O)(O)CCS	inactive	inactive	–	inactive	–	inactive	inactive	inactive	–	–
NC1(c2ccc(-c3nc4ccn5c(=O)[nH]nc5c4cc3-c3ccccc3)cc2)CCC1	inactive	0.332 µM (active)	3.72 µM (active)	–	0.296 µM (active)	inactive	1.87 µM (active)	11.8 µM (active)	–	inactive
CCN(C)C(=O)Oc1cccc([C@H](C)N(C)C)c1	inactive	inactive	–	inactive	–	0.0332 µM (active)	–	inactive	–	–
CC1=NN(c2ccccc2)C(=O)C1	inactive	inactive	–	inactive	–	inactive	inactive	–	–	3.36 µM (active)
